Sampled rows, rich in hits. Any-hit rate of the full collection: about 0.37%.
Rab7 wt GTP bind: modulators of GTP binding to Rab7, primary screen, biochemical, wildtype, multiplex bead flow cytometry | GST-Rab7 beads, fluorescent GTP binding; actives lie on both sides; untreated = 100%, excess cold GTP = 0% | GTP binding activity (percent of control), % at 10 µM | actives 0.055% (n = 190,000);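 active = fluorescent GTP binding to Rab7 beads changed by at least 20 points from the 100% baseline, either direction, mostly lower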;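 note: median green fluorescence of bound Bodipy-FL-GTP per Rab7 bead population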
Rac1 act GTP bind: GTP binding modulators of activated mutant Rac1, primary screen, biochemical, bead-based flow cytometry, multiplex, fluorescent GTP; Ras-related C3 botulinum toxin substrate 1 (Homo sapiens), P63000; actives 0.11% (n = 190,000); GST-Rac1 activated beads; actives lie on both sides; 100% means binding = to untreated wells; percent activity (GTP binding), % at 10 µM;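 active = GTP binding at least 20 percentage points away from the 100% baseline, in either direction, so actives lie on both sides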
Rab2A wt mod: modulators of GTP binding to Rab2A wildtype, primary screen, biochemical, dog, bead-based flow cytometry, multiplex; GST-Rab2 wt beads, Bodipy-GTP binding; AID 760, 2007; actives 0.19% (n = 190,000); Ras-related protein Rab-2A (Canis lupus familiaris), P61105; GTP binding activity, % at 10 µM;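 active = GTP binding activity at least 20 points away from 100%, either lowered or raised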
Rac1 wt modul: wildtype Rac1 GTP binding modulators, primary screen, biochemical, GST-Rac1 beads, flow cytometry, multiplex | Ras-related C3 botulinum toxin substrate 1 (Homo sapiens), P63000 | fluorescent GTP binding; actives lie on both sides; 0 = cold GTP competed, 100 = untreated | GTP binding activity (% of control), % at 10 µM | actives 0.27% (n = 190,000);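 active = GTP binding activity at least 20 points away from the 100% control level, either lower or higher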
HRas wt GTP bind: modulators of GTP binding to HRas wildtype, primary screen, biochemical, bead-based flow cytometry, multiplex | GTPase HRas (Homo sapiens), P01112 | GST-Ras wt beads, Bodipy-FL-GTP binding; actives lie on both sides | GTP binding activity, % at 10 µM | actives 0.14% (n = 190,000) | AID 759, 2007;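 active = GTP binding activity at least 20% away from the 100% baseline, either lowered as inhibitor or raised as activator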
Target sequence (P01112 whole entry, looked up): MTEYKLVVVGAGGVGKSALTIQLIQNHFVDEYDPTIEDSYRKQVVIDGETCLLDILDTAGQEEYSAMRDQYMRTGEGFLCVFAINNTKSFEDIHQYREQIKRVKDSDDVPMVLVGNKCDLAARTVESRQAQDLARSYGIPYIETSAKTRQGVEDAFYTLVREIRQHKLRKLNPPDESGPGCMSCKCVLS
Cdc42 wt: modulators of GTP binding to wildtype Cdc42, primary screen, biochemical, multiplex bead flow cytometry, Bodipy-GTP | Cell division control protein 42 homolog (Homo sapiens), P60953 | GST-Cdc42 beads; actives lie on both sides | percent activity (GTP binding), % at 10 µM | actives 0.2% (n = 190,000) | AID 761, 2007;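 active = percent activity GTP binding at least 20 points away from the 100% baseline, either down as inhibitor or up as activator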;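 note: median bead fluorescence of bound Bodipy-FL-GTP at 100 nM; below 100% means less GTP binding so inhibitor and above means activator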
Target sequence (P60953 whole entry, looked up): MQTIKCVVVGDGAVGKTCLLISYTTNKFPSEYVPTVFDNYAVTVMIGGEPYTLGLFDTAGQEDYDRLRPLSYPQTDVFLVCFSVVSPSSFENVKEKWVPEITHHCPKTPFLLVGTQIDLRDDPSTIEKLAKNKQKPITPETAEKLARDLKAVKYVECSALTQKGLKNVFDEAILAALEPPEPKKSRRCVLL
A number is an active result; [ ] = dose if it differs, or a comment.

How did COc1cc(SC#N)ccc1N=Cc1c(C)[nH]n(-c2ccc(Cl)cc2)c1=O do in these assays?
Rab7 wt GTP bind: inactive; Rac1 act GTP bind: inactive; Rab2A wt mod: inactive; Rac1 wt modul: inactive; HRas wt GTP bind: inactive; Cdc42 wt: inactive

How did COc1ccc(-c2csc(NC(=O)c3cccs3)c2C(=O)O)cc1OC do in these assays?
Rab7 wt GTP bind: inactive; Rac1 act GTP bind: inactive; Rab2A wt mod: inactive; Rac1 wt modul: inactive; HRas wt GTP bind: inactive; Cdc42 wt: inactive

What do the screens show for `CCOc1ccc(S(=O)(=O)Nc2ccc(O)c(Sc3ncn[nH]3)c2)cc1`?
Rab7 wt GTP bind: inactive; Rac1 act GTP bind: inactive; Rab2A wt mod: inactive; Rac1 wt modul: inactive; HRas wt GTP bind: inactive; Cdc42 wt: inactive

How did COc1cccc(N=Nc2c(N)[nH]n3c(=O)cc(-c4ccccc4)nc23)c1 do in these assays?
Rab7 wt GTP bind: inactive; Rac1 act GTP bind: inactive; Rab2A wt mod: inactive; Rac1 wt modul: inactive; HRas wt GTP bind: inactive; Cdc42 wt: inactive

What do the screens show for `Nc1[nH]n2c(=O)c3c(nc2c1N=Nc1ccccc1)CCCC3`?
Rab7 wt GTP bind: inactive; Rac1 act GTP bind: inactive; Rab2A wt mod: 71; Rac1 wt modul: inactive; HRas wt GTP bind: 73; Cdc42 wt: 72

How did O=C(N/N=C/c1ccccc1)c1ccc(OCc2ccccc2)cc1 do in these assays?
Rab7 wt GTP bind: inactive; Rac1 act GTP bind: inactive; Rab2A wt mod: inactive; Rac1 wt modul: inactive; HRas wt GTP bind: inactive; Cdc42 wt: inactive

What do the screens show for `CC(C)n1c(O)c(N=Nc2ccc(Cl)nn2)c2ccccc21`?
Rab7 wt GTP bind: inactive; Rac1 act GTP bind: inactive; Rab2A wt mod: 129.0[activator]; Rac1 wt modul: inactive; HRas wt GTP bind: 121.0[activator]; Cdc42 wt: inactive

How did Cc1sc2nc3c4ccccc4c(NCc4ccco4)nn3c(=O)c2c1C do in these assays?
Rab7 wt GTP bind: inactive; Rac1 act GTP bind: inactive; Rab2A wt mod: 74; Rac1 wt modul: inactive; HRas wt GTP bind: 76; Cdc42 wt: 75

How did CCCn1nc([N+](=O)[O-])c(C(C#N)c2nc3ccccc3o2)c(Cl)c1=O (stereo not given) do in these assays?
Rab7 wt GTP bind: inactive; Rac1 act GTP bind: inactive; Rab2A wt mod: inactive; Rac1 wt modul: inactive; HRas wt GTP bind: inactive; Cdc42 wt: inactive

How did CCOc1ccc2ccccc2c1/C=N/n1cncn1 do in these assays?
Rab7 wt GTP bind: inactive; Rac1 act GTP bind: inactive; Rab2A wt mod: inactive; Rac1 wt modul: 130.0[activator]; HRas wt GTP bind: inactive; Cdc42 wt: inactive

How did CC(=O)N1CCn2c3ccc(C)cc3c3cccc1c32 do in these assays?
Rab7 wt GTP bind: inactive; Rac1 act GTP bind: inactive; Rab2A wt mod: inactive; Rac1 wt modul: inactive; HRas wt GTP bind: inactive; Cdc42 wt: inactive

How did Cc1ccc(N=Nc2c(N)[nH]n3c(=O)cc(C)nc23)cc1 do in these assays?
Rab7 wt GTP bind: inactive; Rac1 act GTP bind: inactive; Rab2A wt mod: inactive; Rac1 wt modul: 75; HRas wt GTP bind: inactive; Cdc42 wt: inactive

How did CCOc1ccc(NC(=S)N2CCC(N(C)CCN3CCOCC3)CC2)cc1 do in these assays?
Rab7 wt GTP bind: inactive; Rac1 act GTP bind: inactive; Rab2A wt mod: inactive; Rac1 wt modul: inactive; HRas wt GTP bind: inactive; Cdc42 wt: inactive

What do the screens show for `CC(Sc1nnc(NC2CCCCC2)s1)C(=O)Nc1ccc2c(c1)C(=O)c1ccccc1C2=O` (stereo not given)?
Rab7 wt GTP bind: inactive; Rac1 act GTP bind: inactive; Rab2A wt mod: 77.0; Rac1 wt modul: 75.0; HRas wt GTP bind: inactive; Cdc42 wt: inactive

What do the screens show for `O=S(=O)(Nc1cccc(-c2cn3cccnc3n2)c1)c1ccccc1`?
Rab7 wt GTP bind: inactive; Rac1 act GTP bind: inactive; Rab2A wt mod: 74.0; Rac1 wt modul: 70.0; HRas wt GTP bind: 75.0; Cdc42 wt: inactive

Results for CC(=O)c1cccc(NC(=O)Cn2nc(-c3ccc(Cl)cc3)ccc2=O)c1 ?
Rab7 wt GTP bind: inactive; Rac1 act GTP bind: inactive; Rab2A wt mod: inactive; Rac1 wt modul: inactive; HRas wt GTP bind: inactive; Cdc42 wt: inactive

How did Cc1ccc(-c2csc3nc(C)n(N)c(=O)c23)cc1 do in these assays?
Rab7 wt GTP bind: inactive; Rac1 act GTP bind: inactive; Rab2A wt mod: inactive; Rac1 wt modul: inactive; HRas wt GTP bind: inactive; Cdc42 wt: inactive

What do the screens show for `COc1cc(SC#N)ccc1N=Cc1c(C)[nH]n(-c2ccc(C)c(C)c2)c1=O`?
Rab7 wt GTP bind: inactive; Rac1 act GTP bind: inactive; Rab2A wt mod: 79.0; Rac1 wt modul: 78.0; HRas wt GTP bind: inactive; Cdc42 wt: inactive

How did O=C(CCNC(=O)c1ccccc1)Nc1cccnc1 do in these assays?
Rab7 wt GTP bind: inactive; Rac1 act GTP bind: inactive; Rab2A wt mod: inactive; Rac1 wt modul: inactive; HRas wt GTP bind: inactive; Cdc42 wt: inactive

How did CC(NCc1cc(Br)ccc1OCC(=O)NCc1ccccc1)c1ccccc1 (stereo not given) do in these assays?
Rab7 wt GTP bind: inactive; Rac1 act GTP bind: inactive; Rab2A wt mod: inactive; Rac1 wt modul: inactive; HRas wt GTP bind: inactive; Cdc42 wt: inactive

Results for O=C(CSc1ccc2nnc(-c3cccs3)n2n1)N1CCCC1 ?
Rab7 wt GTP bind: inactive; Rac1 act GTP bind: inactive; Rab2A wt mod: inactive; Rac1 wt modul: 73; HRas wt GTP bind: inactive; Cdc42 wt: inactive

What do the screens show for `Cc1ccc(C(C(=O)NC(C)(C)C)N(Cc2cccnc2)C(=O)C(=O)NC2CCCCC2)o1` (stereo not given)?
Rab7 wt GTP bind: inactive; Rac1 act GTP bind: inactive; Rab2A wt mod: inactive; Rac1 wt modul: inactive; HRas wt GTP bind: inactive; Cdc42 wt: inactive

Results for O=C(N/N=C/c1ccccn1)c1cccs1 ?
Rab7 wt GTP bind: inactive; Rac1 act GTP bind: inactive; Rab2A wt mod: inactive; Rac1 wt modul: inactive; HRas wt GTP bind: inactive; Cdc42 wt: inactive

Results for O=C(COC(=O)/C=C/c1cccc([N+](=O)[O-])c1)NCc1ccc2c(c1)OCO2 ?
Rab7 wt GTP bind: inactive; Rac1 act GTP bind: 79; Rab2A wt mod: inactive; Rac1 wt modul: inactive; HRas wt GTP bind: inactive; Cdc42 wt: inactive

How did CC(C)NC(=S)N=Nc1c(O)[nH]c2ccc([N+](=O)[O-])cc12 do in these assays?
Rab7 wt GTP bind: inactive; Rac1 act GTP bind: inactive; Rab2A wt mod: 68; Rac1 wt modul: 62; HRas wt GTP bind: 72; Cdc42 wt: 68

What do the screens show for `CC(C)(C)NC(=O)CSc1nccn1Cc1ccccc1`?
Rab7 wt GTP bind: inactive; Rac1 act GTP bind: inactive; Rab2A wt mod: inactive; Rac1 wt modul: 75; HRas wt GTP bind: inactive; Cdc42 wt: 77

Screening data deposited in PubChem BioAssay by NMMLSC.
